# Sampled rows, rich in hits. Any-hit rate of the full collection: about 3.8%.
# tim10-1 inh = growth inhibitors of tim10-1 mutant yeast. 330,000 tested, 2.2% active. inhibition, % at 20 µM. S. cerevisiae tim10-1 ts strain growth, BacTiter-Glo, 24 h. AID 463190;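 active means inhibition of at least 40%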;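 further: mutant grown at 25 °C; 0% = DMSO wells with yeast and 100% = wells holding no yeast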
# TIM10 inh = growth inhibitors of TIM10 yeast strain; S. cerevisiae TIM10 strain growth, BacTiter-Glo luminescence, 24 h; inhibition, % at 10 µM; 330,000 tested, 1.4% active;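 active means inhibition of 40% or more at the single tested concentration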;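 further: wild-type TIM10 isogenic control strain grown at permissive 25 °C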
# tim23-1 inh = growth inhibitors of tim23-1 mutant yeast | S. cerevisiae tim23-1 growth, BacTiter-Glo luminescence, 24 h | 330,000 tested, 1.3% active | inhibition, % at 20 µM;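 active means growth inhibition of the mutant yeast at or above 50%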;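 further: temperature-sensitive mutant grown at 25 °C; plate controls were DMSO-treated mutant yeast for no effect and medium wells lacking yeast for full effect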
# CR mimetic SO = lowers age-related superoxide in aged yeast cells | 330,000 tested, 0.18% active | S. cerevisiae aged cells, superoxide DHE fluorescence; stronger effect = lower value | superoxide response (% of plate mean), % at 10 µM;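 active means superoxide response under a set limit, about three screen SD below normal, cut at about 65% in these data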;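 further: yeast aged for seven days with compound at 30 °C before DHE staining; 100% = average MFI of all compound-treated wells on the plate with controls excluded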
# NALP3 yeast inh = inhibitors of NALP3 inflammasome in yeast | AID 2825 | 330,000 tested, 0.39% active | inhibition, % at 10 µM | Yeast reconstituted NLRP3/ASC/caspase-1, beta-gal luminescence, 24 h;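 active means inhibition of 50% or more; inactive means inhibition below 50%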;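 further: plate controls were induced DMSO wells for no effect and uninduced yeast grown without galactose for full effect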
# Superoxide pick = confirmation of caloric restriction mimetics inhibiting yeast age-related superoxide; shares compounds with CR mimetic SO; superoxide response (% of plate), % at 10 µM; S. cerevisiae aging, superoxide DHE fluorescence; stronger effect = lower value; 850 tested, 1% active;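 active means superoxide signal below 65% of the plate average of sample wells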;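 further: cells aged with compound for 7 days at 30 degrees C before staining; 100% equals mean DHE fluorescence of all compound wells on the plate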
# DHE counter = compound alters DHE oxidation or fluorescence in yeast; shares compounds with CR mimetic SO; S. cerevisiae BY4741, flow cytometry; stronger effect = lower value; fluorescence response, % at 10 µM; 850 tested, under 10 active;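 active means fluorescence response below 15%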;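 further: percent of the mean fluorescence averaged over all compound wells on the plate; lower means stronger quenching of DHE signal or ROS scavenging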
# NALP3 confirm = confirmation of NALP3 inhibitors in yeast; inhibition, % at 10 µM; yeast expressing human NALP3, luminescence; shares compounds with NALP3 yeast inh; AID 435006; 1,300 tested, 81% active; in the data active means inhibition above about 48%
# Casp1-ASC yeast = active in yeast caspase-1-ASC counter-screen for NALP3 inhibitors. shares compounds with NALP3 yeast inh. yeast expressing Caspase-1-ASC, luminescence counter screen. inhibition, % at 10 µM. 1,000 tested, 66% active. AID 488784
# NALP3 yeast rt = yeast NALP3 inhibition, confirmed on retest; shares compounds with NALP3 yeast inh; yeast expressing human NALP3, luminescence read-out; inhibition, % at 10 µM; 1,000 tested, 53% active
# tim10-1 conf = confirmation of tim10-1 mutant yeast growth inhibitors; shares compounds with tim10-1 inh; S. cerevisiae tim10-1 ts strain growth, BacTiter-Glo, 24 h; inhibition, % at 20 µM; 7,400 tested, 56% active;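 active means inhibition of yeast growth at or above a set limit in either of two repeat tests at 20 µM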;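 further: tim10-1 mutant grown at permissive 25 °C to find synthetic lethal compounds; 0% = DMSO yeast wells and 100% = medium wells without yeast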
# TIM10 conf = TIM10 yeast growth inhibition, confirmed; S. cerevisiae tim10 strain growth, BacTiter-Glo luminescence, 24 h; 4,600 tested, 63% active; shares compounds with TIM10 inh; inhibition, % at 10 µM; AID 463215;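 active means inhibition of yeast growth at or above a set limit in either of two replicates at 10 µM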;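 further: this counterscreen used the strain with wild-type TIM10; 0% = yeast with DMSO and 100% = medium wells lacking yeast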
# tim23-1 conf = confirmation of tim23-1 mutant yeast growth inhibitors | inhibition, % at 20 µM | 4,400 tested, 83% active | AID 463218 | shares compounds with tim23-1 inh | S. cerevisiae tim23-1 growth, BacTiter-Glo luminescence, 24 h;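 active means inhibition above about 39% in either of two replicate wells at 20 µM, limit read from the data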;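 further: temperature-sensitive tim23-1 mutant grown at 25 °C; 0% = DMSO wells with yeast and 100% = medium wells without yeast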
# Numbers without * were called inactive; . = not tested or not shown; ! = a repeat was not active. Unless noted, no stated cut-off is given here; in the data, active means inhibition above about 50%; inactive means the rest.
SMILES,tim10-1 inh,TIM10 inh,tim23-1 inh,CR mimetic SO,NALP3 yeast inh,Superoxide pick,DHE counter,others
COc1cccc(C(c2c(C)[nH]n(-c3ccccc3)c2=O)c2c(C)[nH]n(-c3ccccc3)c2=O)c1O,25,33,41,113,4,.,.,
CC(=O)NS(=O)(=O)c1ccc(NC(=S)NC(=O)COc2ccccc2C)cc1,21,-2,12,100,8,.,.,
O=c1c2ccc(Cl)cc2nc(-c2ccc([N+](=O)[O-])cc2)n1O,33,63*,55*,54*,57*,87,90,NALP3 confirm=81*;Casp1-ASC yeast=62*;NALP3 yeast rt=54*;TIM10 conf=45*;tim23-1 conf=63*
COc1ncnc2sc(-c3ccccc3)cc12,-14,-1,25,114,38,.,.,
CCOc1cc(C)c(S(=O)(=O)N2CCCC2)cc1C,1,6,13,65*,83*,89,106,NALP3 confirm=80*;Casp1-ASC yeast=90*;NALP3 yeast rt=81*
Cc1ccc(-c2nnc(Nc3ccc4c(c3)OCO4)c3ccccc23)cc1S(=O)(=O)NC(C)C,18,11,13,103,-1,100,92,
COc1ccccc1NC(=S)NC(=O)CCc1ccccc1,31,28,46,91,23,.,.,
CCc1nnc(NC(=O)c2ccc(S(=O)(=O)N3CCCC(C)C3)cc2)o1 (stereo unspecified),35,22,28,64*,15,103,107,
O=C(Nc1ccc(CN2CCOCC2)cc1)c1ccco1,4,-3,11,95,10,.,.,
O=C1/C(=C/c2ccccc2[N+](=O)[O-])COc2ccccc21,25,79*,-37,76,71*,.,.,NALP3 confirm=62*;Casp1-ASC yeast=85*;NALP3 yeast rt=74*;TIM10 conf=89*
CC(C)Nc1ncnc2c1cnn2-c1ccccc1,-26,-18,25,103,58*,108,89,NALP3 confirm=65*;Casp1-ASC yeast=38;NALP3 yeast rt=36
Cc1ccc2c(c1)sc(=NC(=O)c1cccs1)n2C,15,59*,50,101,58*,.,.,NALP3 confirm=42;Casp1-ASC yeast=16;NALP3 yeast rt=31;TIM10 conf=60*
O=C(NP(=O)(N1CCCC1)N1CCCC1)C1=C(N2CCOCC2)/C(=C/c2cccc([N+](=O)[O-])c2)CC1,28,16,11,105,-9,.,.,
O=C(c1ccc(Cl)cc1)N1CCN(c2ccc(F)cc2)CC1,21,-6,40,71,-1,89,103,
CC1CC(C)CN(S(=O)(=O)c2ccc(C(=O)Nc3nnc(C4CC4)o3)cc2)C1 (stereo unspecified),47*,27,45,83,15,92,96,tim10-1 conf=10
COc1ccc(CC(=O)Nc2cc(S(=O)(=O)N3CCOCC3)ccc2N2CCCC2)cc1OC,-5,4,-7,93,2,84,92,
CCc1ccccc1NC(=O)c1cc(-c2cccs2)on1,-26,-34,1,97,56*,.,.,NALP3 confirm=65*;Casp1-ASC yeast=59*;NALP3 yeast rt=60*
CCN1CCN(C(=O)c2ccc3c(c2)N(Cc2ccc(C)cc2)CCS3)CC1,21,3,8,91,14,.,.,
CC1C/C(=C/c2ccccn2)C(=O)/C(=C/c2ccccn2)C1 (stereo unspecified),67*,67*,65*,105,28,.,.,tim10-1 conf=66*;TIM10 conf=71*;tim23-1 conf=82*
CN(c1ccccc1)S(=O)(=O)c1ccc(NC(=S)NC(=O)c2ccccc2)cc1,19,6,13,107,1,.,.,
c1cnc2c(c1)ccc1cccnc12,11,6,59*!,64*!,9,89,105,tim23-1 conf=44*
Oc1c(Cl)cc(Cl)cc1/C=N/Nc1ncc(Br)cn1,12,-1,-4,119,13,.,.,
COc1ccc(NC(=S)N2CCN(C(=O)c3ccccc3)CC2)cc1,-5,-9,-20,96,31,.,.,
COC(=O)c1ccccc1NC(=O)C1CCCN(S(C)(=O)=O)C1 (stereo unspecified),-4,2,-1,100,-21,.,.,
CCOc1ccc(Oc2cc(NC(=O)c3ccco3)cc([N+](=O)[O-])c2)cc1,.,.,.,127,.,.,.,
SMILES,tim10-1 inh,TIM10 inh,tim23-1 inh,CR mimetic SO,NALP3 yeast inh,Superoxide pick,DHE counter,others
CCCCn1nc(NC(=O)c2cccs2)c2cc3ccccc3nc21,48*,25,49,65*,6,99,92,tim10-1 conf=39*
CC(=O)c1ccc(N2CCN(C(=O)c3ccc(Br)cc3)CC2)c(F)c1,33,2,57*,88,39,90,109,tim23-1 conf=34
N#CC(C#N)=Cc1cnc(N2CCN(c3ccccc3)CC2)s1,4,-8,1,103,23,.,.,
COc1ccc(Cl)cc1C(=O)NCc1cnn(C)c1C,-1,-5,6,65*,-16,107,100,
CN(CCO)c1cc(Sc2nc3ccccc3s2)c2nonc2c1[N+](=O)[O-],41*,53*,14,129,62*,.,.,NALP3 confirm=65*;tim10-1 conf=39*;TIM10 conf=26*
Cc1cc(C)nc(N(C#N)Cc2ccccc2)n1,9,-23,-7,92,-5,.,.,
O=C(NCCCN1CCOCC1)c1c(O)c2cc(Br)cc(Br)c2[nH]c1=O,51*,67*,46,114,63*,.,.,NALP3 confirm=81*;Casp1-ASC yeast=31;NALP3 yeast rt=39;tim10-1 conf=47*;TIM10 conf=74*
COc1ccc(S(=O)(=O)N2CCOC23CCN(S(=O)(=O)c2ccc(F)cc2C)CC3)cc1,27,-4,35,.,18,.,.,
S=C(Nc1ccccc1)N1CCc2ccccc21,12,5,39,95,28,.,.,
CN(C1CCCCC1)S(=O)(=O)c1cc2c(cc1Cl)NC(=O)CO2,47*,6,51*,130,21,.,.,tim10-1 conf=7;tim23-1 conf=34
COC(=O)[C@@]12CCCN1[C@H](c1ccc(-c3ccccc3)c(OC)c1)[C@H]1C(=O)N(C)C(=O)[C@H]12,-11,3,2,89,19,.,.,
O=C1OC(/C=C/c2ccccc2)=NC/1=C/C=C/c1ccccc1,15,29,29,114,15,.,.,
CC(C)(C)c1ccc(OCCC(=O)OCC(=O)Nc2cccnc2Cl)cc1,30,10,11,96,22,.,.,

# Source: PubChem BioAssay
